# Laboratory results taken from PubChem BioAssay (EPA / NIEHS).
# “And” between values parts separate entries of the source, which are not always exact repeats. Equal values may be shown once. Inconclusive results are not listed. Some compounds were tested as several samples or in several runs, with calls that do not always agree. The source made the active and inactive calls. Rule for the calls, unless noted: active = hit-call score of the fitted dose curve at least 0.9, where 1 is the maximum; inconclusive = response in the unintended direction; inactive = score below 0.9.
# How the values were obtained:
# [1] = biological target: Agonist Androgen Response Element (ARE), AR (gene 367) (UniProt P10275); experiment: OT_AR_ARELUC_AG_1440: Odyssey Thera (OT) 24-hour CHO-K1 Luciferase Assay for Agonist Androgen Response Element (ARE) (AID 2283379)
# Summary of the method: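 Seed CHO-K1 cells; dose compounds for 24 h; add D-luciferin plus ATP in PBS; read luminescence. Signal increase relative to vehicle defines agonist activity, with at least 3 replicate wells per sample.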
# [2] = biological target: Estrogen receptor beta (Homo sapiens) (UniProt Q92731); experiment: OT_ER_ERbERb_1440: Odyssey Thera (OT) 24-hour HEK293T Protein-Complementation Assay for Estrogen Receptor-beta/-beta Homodimer (AID 2283380);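 note: fluorescence gain from ER beta LBD homodimer complementation read by laser scanning cytometry; scored as signal increase over DMSO baseline for both agonists and antagonists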
# Sequence of Estrogen receptor beta (Homo sapiens) (Q92731 whole entry, looked up, the tested form may be a part): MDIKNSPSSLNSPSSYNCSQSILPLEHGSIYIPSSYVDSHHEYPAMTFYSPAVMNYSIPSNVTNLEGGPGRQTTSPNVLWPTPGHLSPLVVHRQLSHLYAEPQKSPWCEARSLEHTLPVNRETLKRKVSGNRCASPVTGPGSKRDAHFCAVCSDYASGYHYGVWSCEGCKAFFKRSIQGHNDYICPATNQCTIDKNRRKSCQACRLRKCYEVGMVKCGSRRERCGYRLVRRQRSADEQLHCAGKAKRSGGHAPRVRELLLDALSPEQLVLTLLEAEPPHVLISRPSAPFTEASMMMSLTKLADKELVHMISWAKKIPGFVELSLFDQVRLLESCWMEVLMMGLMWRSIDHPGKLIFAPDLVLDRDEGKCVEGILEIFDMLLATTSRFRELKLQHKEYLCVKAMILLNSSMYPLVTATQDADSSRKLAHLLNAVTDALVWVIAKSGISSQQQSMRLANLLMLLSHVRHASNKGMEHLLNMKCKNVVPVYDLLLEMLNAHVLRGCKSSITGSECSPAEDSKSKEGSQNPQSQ
# Summary of the method: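 HEK293T cells stably expressing human ER-beta LBD (aa 310-547) PCA homodimer pair, dosed 24 h; formaldehyde-fixed, Draq5-stained. Readout: increase in nuclear (agonist) or nuclear plus cytoplasmic (antagonist) fluorescence intensity versus DMSO, gain-of-signal fitting.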
# [3] = biological target: Estrogen receptor (Homo sapiens) (UniProt P03372); experiment: OT_ERa_GFPERaERE_0480: Odyssey Thera (OT) 8-hour HeLa Transcription Induction Assay for Estrogen Receptor (AID 2283381; active = hit-call score of the fitted dose curve at least 0.9, where 1 is the maximum; inactive = score below 0.9)
# Sequence of Estrogen receptor (Homo sapiens) (P03372 whole entry, looked up): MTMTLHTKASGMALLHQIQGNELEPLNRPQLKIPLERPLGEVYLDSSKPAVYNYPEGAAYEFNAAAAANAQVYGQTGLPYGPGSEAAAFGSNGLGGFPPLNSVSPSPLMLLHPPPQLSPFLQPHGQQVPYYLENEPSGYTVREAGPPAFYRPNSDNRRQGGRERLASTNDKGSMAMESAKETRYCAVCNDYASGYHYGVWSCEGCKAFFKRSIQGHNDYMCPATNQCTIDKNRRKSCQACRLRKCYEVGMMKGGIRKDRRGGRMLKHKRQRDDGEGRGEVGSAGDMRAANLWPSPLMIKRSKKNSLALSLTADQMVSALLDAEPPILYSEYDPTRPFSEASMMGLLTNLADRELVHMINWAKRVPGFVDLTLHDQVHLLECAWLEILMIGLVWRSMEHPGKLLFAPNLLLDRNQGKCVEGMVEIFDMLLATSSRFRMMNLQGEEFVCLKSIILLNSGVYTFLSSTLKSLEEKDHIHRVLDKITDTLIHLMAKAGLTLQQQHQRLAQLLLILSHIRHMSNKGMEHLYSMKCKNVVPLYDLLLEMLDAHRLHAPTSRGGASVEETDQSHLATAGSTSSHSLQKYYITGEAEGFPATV
# Summary of the method: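 Fluorescent reporter signal, imaged by microscopy and scored with image-analysis algorithms, was taken 8 h after chemical dosing of HeLa cells; activity was fitted upward relative to DMSO.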
# [4] = biological target: Estrogen receptor (Homo sapiens) (UniProt P03372); experiment: OT_ERa_GFPERaERE_0120: Odyssey Thera (OT) 2-hour HeLa Transcription Induction Assay for Estrogen Receptor (AID 2283382)
# Summary of the method: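 HeLa, 384-well, 2 h chemical exposure; GFP reporter induction (ERE), fluorescence microscopy; high content image analysis; positive fitting direction vs DMSO.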
# [5] = biological target: Retinoic acid receptor RXR-alpha (Homo sapiens) (UniProt P19793); experiment: OT_NURR1_NURR1RXRa_0480: Odyssey Thera (OT) 8-hour HEK293T Protein Complementation Assay for Nurr1/retinoid X receptor (RXR) (AID 2283385)
# Sequence of Retinoic acid receptor RXR-alpha (Homo sapiens) (P19793 whole entry, looked up, the tested form may be a part): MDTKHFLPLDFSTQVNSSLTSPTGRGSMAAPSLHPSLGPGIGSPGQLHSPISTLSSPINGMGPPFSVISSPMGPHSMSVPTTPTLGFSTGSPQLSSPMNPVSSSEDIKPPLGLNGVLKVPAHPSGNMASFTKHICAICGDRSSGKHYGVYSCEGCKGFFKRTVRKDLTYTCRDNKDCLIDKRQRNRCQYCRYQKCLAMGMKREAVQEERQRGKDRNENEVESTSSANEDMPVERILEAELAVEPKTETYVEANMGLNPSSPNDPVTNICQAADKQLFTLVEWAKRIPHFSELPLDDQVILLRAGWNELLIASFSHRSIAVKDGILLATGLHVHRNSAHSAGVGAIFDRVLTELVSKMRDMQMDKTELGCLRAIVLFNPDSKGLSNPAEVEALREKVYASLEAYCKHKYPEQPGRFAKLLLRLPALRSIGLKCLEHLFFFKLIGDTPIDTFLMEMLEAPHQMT
# Summary of the method: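 8 h compound exposure, HEK293T; Nurr1/RXRα fragment complementation; fluorescence intensity; positive fitting direction vs DMSO baseline.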
# [6] = biological target: Retinoic acid receptor RXR-alpha (Homo sapiens) (UniProt P19793); experiment: OT_NURR1_NURR1RXRa_1440: Odyssey Thera (OT) 24-hour HEK293T Protein Complementation Assay for Nurr1/retinoid X receptor (RXR) (AID 2283386)
# Summary of the method: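 Interaction of Nurr1 with RXRα brings fused reporter fragments together in human HEK293T cells, restoring a functional reporter. Fluorescence intensity is measured 24 h after chemical treatment, and values are analysed in the positive direction against DMSO.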
# [7] = biological target: Bile acid receptor (Homo sapiens) (UniProt Q96RI1); experiment: OT_FXR_FXRSRC1_0480: Odyssey Thera (OT) 8-hour HEK293T Protein-Complementation Assay for Farnesoid X receptor/SRC-1 Co-activator (AID 2283383)
# Sequence of Bile acid receptor (Homo sapiens) (Q96RI1 whole entry, looked up, the tested form may be a part): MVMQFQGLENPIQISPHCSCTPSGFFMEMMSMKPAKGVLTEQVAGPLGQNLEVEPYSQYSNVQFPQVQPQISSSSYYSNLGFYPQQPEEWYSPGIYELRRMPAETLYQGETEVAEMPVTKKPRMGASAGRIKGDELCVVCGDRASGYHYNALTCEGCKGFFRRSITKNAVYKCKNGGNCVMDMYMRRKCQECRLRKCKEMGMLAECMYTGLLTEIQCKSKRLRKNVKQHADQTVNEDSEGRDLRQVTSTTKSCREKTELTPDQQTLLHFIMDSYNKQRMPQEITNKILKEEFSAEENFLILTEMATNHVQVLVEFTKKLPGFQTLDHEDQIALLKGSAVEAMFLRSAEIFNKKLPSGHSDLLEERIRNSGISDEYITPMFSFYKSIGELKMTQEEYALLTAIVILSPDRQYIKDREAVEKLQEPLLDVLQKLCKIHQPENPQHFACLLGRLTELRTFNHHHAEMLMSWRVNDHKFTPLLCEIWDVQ
# Summary of the method: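 Human kidney HEK293T cells carried FXR/SRC-1 fragment-complementation constructs. Compounds were added and incubated 8 h. Reporter reassembly upon receptor–co-activator interaction was then quantified by fluorescence, with curves fitted in the positive direction relative to DMSO.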
# [8] = biological target: Bile acid receptor (Homo sapiens) (UniProt Q96RI1); experiment: OT_FXR_FXRSRC1_1440: Odyssey Thera (OT) 24-hour HEK293T Protein-Complementation Assay for Farnesoid X receptor/SRC-1 Co-activator (AID 2283384)
# Summary of the method: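 Compounds are applied to human kidney HEK293T cells expressing bait and prey fused to reporter protein fragments; after 24 h, reconstituted reporter fluorescence is measured. Activity is fitted as signal gain over DMSO.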
# [9] = biological target: Peroxisome proliferator-activated receptor gamma (Homo sapiens) (UniProt P37231); experiment: OT_PPARg_PPARgSRC1_0480: Odyssey Thera (OT) 8-hour Protein-Complementation Assay for Peroxisome Proliferator-activated Receptor Gamma / SRC-1 Co-activator (AID 2283387);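 note: nuclear to cytoplasmic split Venus YFP fluorescence ratio reporting PPARg SRC-1 interaction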
# Sequence of Peroxisome proliferator-activated receptor gamma (Homo sapiens) (P37231 whole entry, looked up, the tested form may be a part): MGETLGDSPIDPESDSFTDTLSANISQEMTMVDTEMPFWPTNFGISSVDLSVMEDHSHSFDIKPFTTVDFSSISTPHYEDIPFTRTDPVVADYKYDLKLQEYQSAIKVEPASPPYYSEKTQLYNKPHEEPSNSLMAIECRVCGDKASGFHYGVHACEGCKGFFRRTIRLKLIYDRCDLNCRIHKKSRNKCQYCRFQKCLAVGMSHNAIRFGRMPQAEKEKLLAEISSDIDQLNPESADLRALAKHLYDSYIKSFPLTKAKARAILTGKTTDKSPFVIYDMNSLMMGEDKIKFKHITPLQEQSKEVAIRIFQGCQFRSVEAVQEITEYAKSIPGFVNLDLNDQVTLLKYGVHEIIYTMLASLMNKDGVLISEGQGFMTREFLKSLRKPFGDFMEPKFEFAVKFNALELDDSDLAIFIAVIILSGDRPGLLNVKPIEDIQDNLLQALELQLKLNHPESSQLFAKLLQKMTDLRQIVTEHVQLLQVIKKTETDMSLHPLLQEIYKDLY
# Summary of the method: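 Protein-fragment complementation in HEK293T: Venus YFP halves (residues 1-158, 159-239, mutated to IFP1/IFP2) fused to PPARg/SRC-1. 8 h exposure; N/C ratio at 488 nm; DMSO negative control.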
# [10] = biological target: Peroxisome proliferator-activated receptor gamma (Homo sapiens) (UniProt P37231); experiment: OT_PPARg_PPARgSRC1_1440: Odyssey Thera (OT) 24-hour Protein-Complementation Assay for Peroxisome Proliferator-activated Receptor Gamma/ SRC-1 Co-activator (AID 2283388);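 note: nuclear to cytoplasmic ratio of reconstituted Venus YFP fluorescence in fixed imaged cells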
# Summary of the method: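 Protein-fragment complementation between PPARg and coactivator SRC-1 was measured by fluorescence imaging in transiently transfected HEK293T cells after 24 h treatment. Signal was quantified as N/C ratio in the 488 nm channel, with DMSO as negative control.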
# [11] = CEETOX_H295R_11DCORT: CeeTox H295R High-throughput Steroidogenesis Assay for 11-Deoxycortisol (11DCORT) (AID 2283432; active = hit-call score of the fitted dose curve at least 0.9, where 1 is the maximum; inactive = score below 0.9;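 for AC50: 11-deoxycortisol secreted into the medium measured by LC-MS/MS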); details: actives raise or lower the signal
# Summary of the method: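 Adrenal carcinoma line H295R, run per OECD 456 with minor changes, was forskolin-stimulated (10 uM, 48 h) before a 48 h chemical exposure at 0.1% DMSO. Secreted 11-deoxycortisol was quantified by HPLC-MS/MS.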
# [12] = CEETOX_H295R_OHPREG: CeeTox H295R High-throughput Steroidogenesis Assay for OH-Pregnenolone (OHPREG) (AID 2283434; active = hit-call score of the fitted dose curve at least 0.9, where 1 is the maximum; inactive = score below 0.9); details: actives raise or lower the signal
# Summary of the method: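 Human adrenal H295R cells were prestimulated 48 h with 10 uM forskolin, then exposed 48 h to chemical in 0.1% DMSO. Medium 17alpha-hydroxypregnenolone was quantified by HPLC-MS/MS after MTBE extraction; bidirectional fitting versus DMSO baseline.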
# [13] = CEETOX_H295R_CORTIC: CeeTox H295R High-throughput Steroidogenesis Assay for Corticosterone (CORTIC) (AID 2283437; active = hit-call score of the fitted dose curve at least 0.9, where 1 is the maximum; inactive = score below 0.9;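 note: corticosterone secreted into medium quantified by mass spectrometry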); details: actives raise or lower the signal
# Summary of the method: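 H295R cells were prestimulated 48 h with 10 uM forskolin, then exposed 48 h to test chemical in 0.1% DMSO. Medium corticosterone was MTBE-extracted and quantified by HPLC-MS/MS; bidirectional fit versus DMSO baseline.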
# [14] = CEETOX_H295R_CORTISOL: CeeTox H295R High-throughput Steroidogenesis Assay for Cortisol (AID 2283438; active = hit-call score of the fitted dose curve at least 0.9, where 1 is the maximum; inactive = score below 0.9;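 note: cortisol secreted into medium quantified by LC-MS/MS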); details: actives raise or lower the signal
# Summary of the method: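 Forskolin 10 uM 48 h prestim → test cmpd in DMSO (0.1% final) 48 h → medium MTBE-extracted → LC-MS/MS cortisol vs 7-pt std curve. Gain/loss of signal fitted vs DMSO. MTT viability in same wells.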
# [15] = CEETOX_H295R_DOC: CeeTox H295R High-throughput Steroidogenesis Assay for DOC (AID 2283439; active = hit-call score of the fitted dose curve at least 0.9, where 1 is the maximum; inactive = score below 0.9); details: actives raise or lower the signal
# Summary of the method: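 Readout: 11-deoxycorticosterone in culture medium by reverse-phase C18 HPLC with ESI+ tandem MS after MTBE extraction. Cells: H295R, forskolin-primed (10 uM, 48 h), chemical-treated 48 h; DMSO 0.1% final. Activity fitted bidirectionally versus DMSO.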
# [16] = CEETOX_H295R_ESTRONE: CeeTox H295R High-throughput Steroidogenesis Assay for Estrone (AID 2283441; active = hit-call score of the fitted dose curve at least 0.9, where 1 is the maximum; inactive = score below 0.9;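 note: estrone secreted into medium measured by LC-MS/MS after dansyl derivatization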); details: actives raise or lower the signal
# Summary of the method: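 H295R cells prestimulated 48 h with 10 uM forskolin, then exposed 48 h to chemicals in 0.1% DMSO final; estrone in medium extracted with MTBE, dansyl-derivatized, quantified by HPLC-MS/MS; bidirectional fitting versus DMSO, viability by MTT.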
# [17] = CEETOX_H295R_PROG: CeeTox H295R High-throughput Steroidogenesis Assay for Progesterone (PROG) (AID 2283442; active = hit-call score of the fitted dose curve at least 0.9, where 1 is the maximum; inactive = score below 0.9;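 for AC50: human H295R adrenal cells primed with 10 µM forskolin before dosing; progesterone secreted into medium by H295R cells measured by HPLC-MS/MS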); details: actives raise or lower the signal
# Summary of the method: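 Steps: seed H295R cells and let them adhere overnight; prime 48 h with 10 uM forskolin; dose with compound in DMSO at 0.1% final for 48 h; extract medium steroids with MTBE; measure progesterone by LC-MS/MS. MTT viability was run in the same wells.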
# [18] = read-out: Tumor necrosis factor receptor superfamily member 6 (Homo sapiens) (UniProt P25445); experiment: LTEA_HepaRG_FAS: Life Technologies and Expression Analysis (LTEA) Assay for Fas cell surface death receptor (FAS) using HepaRG (AID 2283447; active = hit-call score of the fitted dose curve at least 0.9, where 1 is the maximum; inactive = score below 0.9); details: mRNA level, 48 h; actives raise or lower the signal
# Summary of the method: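 Differentiated human HepaRG cells, pre-cultured 48 h, were exposed in duplicate for 48 h to 8-point half-log concentrations (top 100 uM, 0.5% DMSO) in serum-free induction medium; FAS mRNA measured by qRT-PCR, normalized to ACTB/GAPDH/POLR2A, bidirectional fit versus DMSO.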
# [19] = read-out: Fatty acid synthase (Homo sapiens) (UniProt P49327); experiment: LTEA_HepaRG_FASN: Life Technologies and Expression Analysis (LTEA) Assay for Fatty Acid Synthase (FASN) using HepaRG (AID 2283448; active = hit-call score of the fitted dose curve at least 0.9, where 1 is the maximum; inactive = score below 0.9); details: mRNA level, 48 h; actives raise or lower the signal
# Summary of the method: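 FASN expression changes, up or down relative to 0.5% DMSO, were measured by qRT-PCR in human HepaRG cells after 48 h treatment with chemicals at eight concentrations (half-log steps from 100 uM).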
# Sequence of Fatty acid synthase (Homo sapiens) (P49327 whole entry, looked up): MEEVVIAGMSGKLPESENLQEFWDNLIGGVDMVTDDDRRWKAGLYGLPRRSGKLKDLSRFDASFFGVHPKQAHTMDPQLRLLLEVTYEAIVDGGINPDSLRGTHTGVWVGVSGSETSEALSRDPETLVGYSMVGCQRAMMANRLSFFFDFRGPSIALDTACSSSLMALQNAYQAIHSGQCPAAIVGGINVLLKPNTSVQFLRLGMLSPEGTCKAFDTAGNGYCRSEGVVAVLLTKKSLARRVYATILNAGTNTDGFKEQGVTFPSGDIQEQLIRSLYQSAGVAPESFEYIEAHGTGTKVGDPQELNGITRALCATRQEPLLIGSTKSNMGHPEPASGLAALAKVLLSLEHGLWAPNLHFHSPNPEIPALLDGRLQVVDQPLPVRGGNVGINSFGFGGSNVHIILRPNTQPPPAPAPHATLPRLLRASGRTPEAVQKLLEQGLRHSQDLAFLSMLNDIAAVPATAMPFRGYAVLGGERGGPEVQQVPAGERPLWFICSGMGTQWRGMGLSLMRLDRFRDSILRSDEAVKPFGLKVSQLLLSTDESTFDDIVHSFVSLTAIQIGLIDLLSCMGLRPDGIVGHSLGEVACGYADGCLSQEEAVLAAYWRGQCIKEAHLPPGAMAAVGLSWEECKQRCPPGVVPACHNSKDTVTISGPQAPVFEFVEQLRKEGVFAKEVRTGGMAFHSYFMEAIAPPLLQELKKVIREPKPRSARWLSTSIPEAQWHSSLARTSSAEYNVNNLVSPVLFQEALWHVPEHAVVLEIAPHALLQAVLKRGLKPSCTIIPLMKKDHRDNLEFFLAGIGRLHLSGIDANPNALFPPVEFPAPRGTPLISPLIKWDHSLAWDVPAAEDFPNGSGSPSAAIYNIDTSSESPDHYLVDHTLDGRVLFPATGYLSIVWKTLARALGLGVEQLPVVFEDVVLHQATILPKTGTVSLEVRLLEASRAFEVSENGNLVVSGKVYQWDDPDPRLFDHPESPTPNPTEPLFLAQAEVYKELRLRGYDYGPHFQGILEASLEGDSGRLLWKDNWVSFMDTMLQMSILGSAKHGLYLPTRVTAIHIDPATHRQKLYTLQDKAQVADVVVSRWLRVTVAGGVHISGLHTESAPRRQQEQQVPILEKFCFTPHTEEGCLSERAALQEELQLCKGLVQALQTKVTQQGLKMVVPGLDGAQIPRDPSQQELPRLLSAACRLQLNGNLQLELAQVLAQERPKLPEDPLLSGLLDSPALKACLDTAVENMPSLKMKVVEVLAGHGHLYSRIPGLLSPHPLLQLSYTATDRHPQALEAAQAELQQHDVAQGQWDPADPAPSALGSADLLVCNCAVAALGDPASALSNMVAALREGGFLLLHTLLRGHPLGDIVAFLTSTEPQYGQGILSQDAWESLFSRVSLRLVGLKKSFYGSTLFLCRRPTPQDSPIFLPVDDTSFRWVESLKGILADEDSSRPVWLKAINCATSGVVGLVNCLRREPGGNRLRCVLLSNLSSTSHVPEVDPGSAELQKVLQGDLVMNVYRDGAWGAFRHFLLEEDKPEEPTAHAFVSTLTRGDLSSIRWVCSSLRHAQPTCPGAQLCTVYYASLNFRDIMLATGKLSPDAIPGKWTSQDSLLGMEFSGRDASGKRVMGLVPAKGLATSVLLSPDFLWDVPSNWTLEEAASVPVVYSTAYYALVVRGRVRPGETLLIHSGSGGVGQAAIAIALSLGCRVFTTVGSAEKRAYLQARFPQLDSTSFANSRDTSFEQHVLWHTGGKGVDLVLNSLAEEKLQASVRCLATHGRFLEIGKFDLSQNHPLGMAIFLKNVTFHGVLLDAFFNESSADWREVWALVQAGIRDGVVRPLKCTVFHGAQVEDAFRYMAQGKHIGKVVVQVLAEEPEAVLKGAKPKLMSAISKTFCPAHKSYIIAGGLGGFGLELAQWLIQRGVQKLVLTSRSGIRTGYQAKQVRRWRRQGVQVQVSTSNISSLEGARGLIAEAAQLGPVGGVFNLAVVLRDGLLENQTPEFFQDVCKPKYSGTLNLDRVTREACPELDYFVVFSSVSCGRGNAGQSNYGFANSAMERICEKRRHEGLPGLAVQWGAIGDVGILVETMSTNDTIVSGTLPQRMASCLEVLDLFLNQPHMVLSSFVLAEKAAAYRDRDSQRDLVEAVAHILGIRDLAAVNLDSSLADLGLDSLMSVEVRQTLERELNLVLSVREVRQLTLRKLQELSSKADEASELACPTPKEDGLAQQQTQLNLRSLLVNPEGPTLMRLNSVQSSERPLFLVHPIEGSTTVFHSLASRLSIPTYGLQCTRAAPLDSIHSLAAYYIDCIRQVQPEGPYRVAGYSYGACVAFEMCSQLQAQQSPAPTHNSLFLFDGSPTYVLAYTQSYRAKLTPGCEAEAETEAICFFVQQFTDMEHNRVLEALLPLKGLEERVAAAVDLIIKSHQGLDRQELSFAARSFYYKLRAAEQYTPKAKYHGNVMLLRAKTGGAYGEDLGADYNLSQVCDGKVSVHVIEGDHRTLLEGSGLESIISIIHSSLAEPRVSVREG
smiles,measurement,setting,value
CCO[Si](CC)(OCC)OCC,outcome,[1],inactive
same,outcome,[2],inactive
same,outcome,[3],inactive
same,outcome,[4],inactive
same,outcome,[5],inactive
same,outcome,[6],inactive
CC1COC(=O)O1 (configuration not stated),outcome,[1],inactive
same,outcome,[2],inactive
same,outcome,[4],inactive
same,outcome,[7],inactive
same,outcome,[8],inactive
same,outcome,[5],inactive
same,outcome,[9],inactive
same,outcome,[10],inactive
CC(C)C(=O)c1ccccc1,outcome,[2],inactive
same,outcome,[3],inactive
same,outcome,[4],inactive
same,outcome,[5],inactive
same,outcome,[9],inactive
same,outcome,[10],inactive
CCCc1ccc(N)cc1,outcome,[2],inactive
same,outcome,[3],inactive
same,outcome,[4],inactive
same,outcome,[5],inactive
same,outcome,[6],inactive
same,outcome,[9],inactive
same,outcome,[10],inactive
CCc1cccc(O)c1,outcome,[2],inactive
same,outcome,[3],inactive
same,outcome,[4],inactive
same,outcome,[7],inactive
same,outcome,[8],inactive
same,outcome,[9],inactive
same,outcome,[10],inactive
CCC(C)(C)C1CCC(OC)CC1 (configuration not stated),outcome,[2],inactive
same,outcome,[3],inactive
same,outcome,[4],inactive
same,outcome,[7],inactive
same,outcome,[8],inactive
same,outcome,[5],inactive
same,outcome,[9],inactive
same,outcome,[10],inactive
CCCCN(CCCC)CCCCCCN(CCCC)CCCC,outcome,[2],inactive
same,outcome,[3],inactive
same,outcome,[4],inactive
same,outcome,[5],inactive
same,outcome,[6],inactive
same,outcome,[9],inactive
same,outcome,[10],inactive
CCCCCC(=O)O[C@]1(C(C)=O)CC[C@H]2[C@@H]3CCC4=CC(=O)CC[C@]4(C)[C@H]3CC[C@@]21C,AC50,[2],12.6 µM (active)
same,outcome,[3],inactive
same,outcome,[4],inactive
same,AC50,[7],5.16 µM (active)
same,AC50,[8],11.6 µM (active)
same,AC50,[5],11.9 µM (active)
same,AC50,[6],26.3 µM (active)
same,outcome,[9],inactive
same,outcome,[10],inactive
same,AC50,[11],13.3 µM (active)
same,AC50,[12],11.4 µM (active)
same,outcome,[13],inactive
same,AC50,[14],6.66 µM (active)
same,outcome,[15],inactive
same,AC50,[16],13.2 µM (active)
same,AC50,[17],4.56 µM (active)
CC(C)CCCC(C)(C)O,outcome,[2],inactive
same,outcome,[3],inactive
same,outcome,[4],inactive
same,outcome,[5],inactive
same,outcome,[6],inactive
same,outcome,[9],inactive
same,outcome,[10],inactive
CCCCCCCCCCOC(=O)c1ccccc1C(=O)OCCCCCCCC,outcome,[1],inactive
same,outcome,[2],inactive
same,outcome,[3],inactive
same,outcome,[4],inactive
same,outcome,[6],inactive
same,outcome,[9],inactive
same,outcome,[10],inactive
CCCCOCCOCCO,outcome,[18],inactive
same,outcome,[19],inactive
[O-]/[N+](=N\O)c1ccccc1,outcome,[2],inactive
same,outcome,[4],inactive
same,outcome,[9],inactive
same,outcome,[10],inactive
CC/C(=C(\c1ccccc1)c1ccc(OCCN(C)C)cc1)c1ccccc1,AC50,[5],11.5 µM (active)
same,AC50,[6],10.4 µM (active) and 11.5 µM (active)
same,outcome,[9],inactive
same,outcome,[10],inactive
same,AC50,[11],0.136 µM (active)
same,outcome,[11],inactive
same,AC50,[12],0.311 µM (active)
same,outcome,[12],inactive
same,outcome,[13],inactive
same,outcome,[14],inactive
same,AC50,[15],0.222 µM (active)
same,outcome,[15],inactive
same,AC50,[17],0.141 µM (active)
same,outcome,[17],inactive
same,AC50,[18],71.4 µM (active)
same,outcome,[18],inactive
same,outcome,[19],inactive
